# Experimental data taken from PubChem BioAssay (NCATS).
# Inconclusive results are not listed. Unmarked numbers belong to inactive results. Activity calls are given as the source filed them. Calls come from the whole dose curve; as a rule, active = well fitted inhibition curve with a large enough effect; inconclusive = small, poorly fitted or top-dose-only effect; inactive = no such curve, though single readings can be large or run the other way.
# Test system: not listed separately
# Test: qHTS to identify inhibitors of the type 1 interferon - major histocompatibility complex class I in skeletal muscle: primary screen against the NCATS Mechanism Interrogation Plate v5.0 (MIPE) Libary (AID 1347411); note: nearly all actives have a fitted effect of over 65% in size;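 for activity change, negative = inhibition: plate controls were vehicle for no effect and reference inhibitor for full effect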
# Details: iHSKM cells + IFN-b, HiBiT-tagged MHC-I luminescence, 24 h; series mostly up to 45.8 µM; activity change, negative = inhibition: at the top concentration
# Summary of the method: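 Seed engineered human myoblasts (HLA-B HiBit) in medium without dexamethasone containing 4 ng/ml IFN-beta; after 1 hr add compound titrations (top 46 uM final). Incubate 24 hrs at 37 C, lyse 10 min with HiBiT reagent, read luminescence.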
# Potency is the fitted concentration of half-maximal effect.
SMILES,"activity change, negative = inhibition",Potency
c1ccc2c(CN3CCNCC3)cccc2c1,14.5%,–
CCCC[N+]1(C)[C@H]2CC(OC(=O)[C@H](CO)c3ccccc3)C[C@H]1[C@H]1O[C@H]12 (some centres undefined),0.736%,–
CN(C)[C@@H]1C(=O)C(C(N)=O)=C(O)[C@@]2(O)C(=O)C3=C(O)c4c(O)cccc4[C@@](C)(O)[C@H]3[C@H](O)[C@@H]12,7.55%,–
CC1(N2CCC(n3c([C@@H]4CCCNC4)nc4ccccc43)CC2)CCCCCCC1,-69%,–
CC(C)(O)C(=O)Nc1ccc([N+](=O)[O-])c(C(F)(F)F)c1,-16.7%,–
CC(C)[C@]12O[C@H]1[C@@H]1O[C@]13[C@]1(O[C@H]1C[C@H]1C4=C(CC[C@@]13C)C(=O)OC4)[C@@H]2O,–,82.9 nM (active)
C#CC1(O)CCC2C3CCC4=CC(=O)CCC4(C)C3CCC21C (centres undefined),-12.1%,–
O=c1[nH]c2ccc(Cl)cc2c(N[C@@H]2CN3CCC2CC3)c1-c1nc2ccccc2[nH]1,–,4660 nM (active)
Cc1[nH]nc2ccc(-c3cncc(OC[C@@H](N)Cc4c[nH]c5ccccc45)c3)cc12,–,2620 nM (active)
O=C(NCC1CCOCC1)c1cnc(Nc2ccc(Cl)cc2Cl)nc1C(F)(F)F,-7.65%,–
Cc1ccccc1-n1c(Cn2ncc3c(N)ncnc32)nc2cccc(C)c2c1=O,2.37%,–
CCOC(=O)Nc1ccc(NCc2ccc(F)cc2)cc1N,-28%,–
Clc1ccccc1C(c1ccccc1)(c1ccccc1)n1cccn1,-21.7%,–
CC(C)[C@H]1C(=O)N[C@H](CO)Cc2c[nH]c3cccc(c23)N1C,4.92% [at 15.5 µM],–
O=C1C=CC[C@@H]2[C@H]3CCCN4CCC[C@@H](CN12)[C@@H]34,-11.7%,–
CCN(CC)C(=O)c1ccc(C2=CC3(CCNCC3)Oc3cccc(O)c32)cc1,-34.6%,–
O=C(N[C@@H](COc1ccc2[nH]c(=O)[nH]c2c1)c1ccccc1)c1cccn(Cc2ccc(F)c(F)c2)c1=O,-18.3%,–

# Biological target: Protein phosphatase 1D (Homo sapiens) (UniProt O15297)
# Test: RapidFire Mass Spectrometry qHTS Assay for Modulators of WT P53-Induced Phosphatase 1 (WIP1) (AID 1347424);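 note: amount of dephosphorylated VEPPL-S-QETFS peptide product formed by WIP1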;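 for activity change, negative = inhibition: plate controls were DMSO wells for no effect and GSK830371 inhibitor control at 10 µM for full effect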
# Details: WIP1 dephosphorylation of phosphopeptide, RapidFire MS; series mostly up to 128 µM; activity change, negative = inhibition: at the top concentration
# Summary of the method: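 RapidFire mass spectrometry measured dephosphorylated peptide after 5 min room-temperature reaction of 2 uM VEPPL-pS-QETFS with 10 nM WIP1 (50 mM Tris-HCl pH 7.5, 30 mM MgCl2, 0.1 mM EGTA, BSA), following 1 hr compound preincubation; 1 uM isotope-labelled product standard.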
# Chain of Protein phosphatase 1D (Homo sapiens) (O15297 whole entry, looked up): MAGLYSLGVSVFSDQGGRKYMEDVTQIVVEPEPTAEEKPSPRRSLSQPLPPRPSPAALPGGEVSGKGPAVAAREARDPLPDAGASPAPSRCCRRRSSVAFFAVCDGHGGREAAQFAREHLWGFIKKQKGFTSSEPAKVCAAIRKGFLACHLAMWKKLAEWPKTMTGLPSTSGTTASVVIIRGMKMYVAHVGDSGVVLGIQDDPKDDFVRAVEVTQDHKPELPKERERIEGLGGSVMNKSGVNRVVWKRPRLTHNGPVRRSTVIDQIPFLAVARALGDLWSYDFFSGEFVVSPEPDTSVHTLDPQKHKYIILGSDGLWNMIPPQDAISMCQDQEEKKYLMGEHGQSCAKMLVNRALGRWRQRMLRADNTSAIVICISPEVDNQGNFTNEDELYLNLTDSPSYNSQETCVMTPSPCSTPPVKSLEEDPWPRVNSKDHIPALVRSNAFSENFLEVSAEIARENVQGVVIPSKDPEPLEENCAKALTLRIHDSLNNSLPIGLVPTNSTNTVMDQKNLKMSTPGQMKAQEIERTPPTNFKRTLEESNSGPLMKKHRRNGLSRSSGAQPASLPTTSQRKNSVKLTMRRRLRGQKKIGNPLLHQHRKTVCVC
SMILES,"activity change, negative = inhibition",Potency
CO/C=C(/C(=O)OC)c1ccccc1Oc1cc(Oc2ccccc2C#N)ncn1,10.3%,–
O=C(O)CCCOc1ccc(Cl)cc1Cl,-24.9%,–
CC(=O)[O][Hg][c]1ccccc1,–,28200 nM (active)
CCCCCCCCCC(CC)c1ccc(S(=O)(=O)O)cc1 (centres undefined),–,1000 nM (active)
Nc1ccc(N=Nc2ccccc2)cc1,-29.1%,–
CCCCCCCCCCCCCCCC[N+](C)(C)C,34.6% [at 63 µM],–
CN[C@@H](C)[C@H](O)c1ccccc1,8.9% [at 63 µM],–
